SARS PLpro yeast = SARS-CoV PLP inhibition in yeast; Potency, µM (highest dose often 32.9 µM), for the others: at the highest dose activity, positive = growth rescue, actives largely listed as activators; S. cerevisiae expressing SARS-CoV PLpro, growth rescue; 330,000 tested, 0.19% active; AID 485353; calls by dose curve; also: 0% is about no effect; nearly all actives have a fitted effect of over 55% in size
Pf growth 48h = P. falciparum growth inhibition at 48 hours (one generation). P. falciparum luciferase growth in erythrocytes, 48 h. Potency, µM (doses to about 28.7 µM), for the others: top-dose activity change, negative = inhibition, actives largely listed as inhibitors. 310,000 tested, 5.9% active; also: % is scaled to controls: 0 for no effect and ±100 for the full control effect
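Luminescence readout; reporter = integrated firefly luciferase in P. falciparum. RBC culture at 2% hematocrit, 0.1% parasitemia final, 37 C/5% CO2; decreased signal taken as growth inhibition.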
Sm TGR block = inhibitors of Schistosoma mansoni thioredoxin glutathione reductase; Q962Y6; 360,000 tested, 3% active; Potency, µM (doses to about 114 µM), for the others: at the top dose activity change, negative = inhibition, actives largely listed as inhibitors; AID 485364; purified TGR, DTNB reduction, TNB absorbance 405 nm; also: % is scaled to controls: 0 for no effect and ±100 for the full control effect; nearly all actives have a fitted effect of over 60% in size
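Kinetic colorimetric format: TGR-catalysed, NADPH-driven DTNB reduction monitored via TNB absorbance. Enzyme dispensed at 20 nM; compound exposure 15 min at room temperature before reaction start.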
AmpC inh no detg = inhibitors of E. coli AmpC beta-lactamase without detergent; P00811; AmpC nitrocefin hydrolysis, absorbance 480 nm, 0.0001% Triton; Potency, µM (doses to about 57.1 µM), for the others: at the highest dose activity change, negative = inhibition, most hits filed as inhibitors; 330,000 tested, 0.52% active;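 also: plate controls were no compound for no effect and no enzyme for full effect; nearly all actives have a fitted effect of over 20% in size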
Target sequence (P00811 whole entry, looked up): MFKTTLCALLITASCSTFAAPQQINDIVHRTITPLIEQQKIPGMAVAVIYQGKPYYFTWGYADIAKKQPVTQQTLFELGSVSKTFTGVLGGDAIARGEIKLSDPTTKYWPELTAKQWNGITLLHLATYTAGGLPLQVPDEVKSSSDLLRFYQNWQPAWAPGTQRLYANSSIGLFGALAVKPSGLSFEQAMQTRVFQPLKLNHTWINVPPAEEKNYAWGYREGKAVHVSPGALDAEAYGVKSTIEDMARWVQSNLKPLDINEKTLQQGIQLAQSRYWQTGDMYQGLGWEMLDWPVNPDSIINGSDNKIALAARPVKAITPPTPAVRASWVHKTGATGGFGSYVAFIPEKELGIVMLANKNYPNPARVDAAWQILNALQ
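20 mM phosphate pH 7.0 + 0.01% (detergent screen) or 0.0001% Triton X-100; 5.3 nM AmpC reagent; cpd preinc 15 min RT; nitrocefin (800 uM stock) to start; A480 q20 s × 4 min; Activity was normalised to no-enzyme and no-compound control wells.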
Pf growth 96h = P. falciparum growth inhibition at 96 hours; Potency, µM (highest dose often 28.7 µM), for the others: top-dose activity change, negative = inhibition, actives largely listed as inhibitors; 320,000 tested, 6.9% active; P. falciparum luciferase reporter growth, 96 h; also: % is scaled to controls: 0 for no effect and ±100 for the full control effect
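Readout is luminescence from an integrated firefly luciferase in P. falciparum. Red cells, 2% hematocrit and 0.05% parasitemia final, were cultured with compound through two parasite generations (96 hours) at 37 C, 5% CO2.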
AmpC inh detg = AmpC beta-lactamase inhibition with detergent present | P00811 | AmpC hydrolysis of nitrocefin, absorbance 480 nm, 0.01% Triton | Potency, µM (titrated, usually from 114 µM), for inactives: top-dose activity change, negative = inhibition, most hits filed as inhibitors | 370,000 tested, 0.041% active | AID 485294;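 also: 0% = no-compound wells and -100% = no-enzyme wells; nearly all actives have a fitted effect of over 25% in size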
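20 mM phosphate pH 7.0 + 0.01% (detergent screen) or 0.0001% Triton X-100; 5.3 nM AmpC reagent; cpd preinc 15 min RT; nitrocefin (800 uM stock) to start; A480 q20 s × 4 min; Activity was normalised to no-enzyme and no-compound control wells.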
Starred values were filed as active, the others as inactive. Hits are enriched below; roughly 12% of the tested compounds scored in any of these assays. Unless noted, calls follow the shape of the dose curve; as a rule, active = well fitted curve in the direction sought with a large enough effect; inconclusive = small, poorly fitted or top-dose-only effect, or another doubt; inactive = no such curve, though single readings can be large; an effect the other way counts as inactive or inconclusive. Potency is read from the fitted curve at half-maximal effect.

Results for CCN(Cc1ccccc1)S(=O)(=O)c1c(C)[nH]c(C)c1C(=O)N1CCCC1 ?
SARS PLpro yeast: 0%; Pf growth 48h: -5%; Sm TGR block: -15%; AmpC inh no detg: 23%; Pf growth 96h: inconclusive; AmpC inh detg: -14%

How did S=C(Nc1ccc2nsnc2c1)NC1CCCCC1 do in these assays?
SARS PLpro yeast: 9%; Pf growth 48h: 62%; Sm TGR block: inconclusive; AmpC inh no detg: -21%; Pf growth 96h: 6%; AmpC inh detg: -6%

What do the screens show for `O=C(C1CCN(c2ncnc3c2nc2n3CCCCC2)CC1)N1CCN(c2ccc(Cl)cc2)CC1`?
Sm TGR block: -8%; AmpC inh detg: 1%

What do the screens show for `O=C(CN1CCN(c2cccc(Cl)c2)CC1)Nc1ccc([N+](=O)[O-])cc1C(=O)Nc1ccccc1F`?
SARS PLpro yeast: -1%; Pf growth 48h: inconclusive; Sm TGR block: 5%; AmpC inh no detg: -23%; Pf growth 96h: 31%; AmpC inh detg: inconclusive

How did CCc1ccccc1NC(=O)Nc1ccc2c(c1)N(CC)C(=O)c1ccccc1S2 do in these assays?
Sm TGR block: 7%; AmpC inh detg: 1%

What do the screens show for `CCc1nn(CCCC(=O)NCc2ccccc2Br)c(=O)c2cc3occc3n12`?
SARS PLpro yeast: -12%; Pf growth 48h: -16%; Sm TGR block: 3%; AmpC inh no detg: -3%; Pf growth 96h: 3%; AmpC inh detg: 16%

Results for COc1cc(CN=C(C)c2c(O)n(C3CCCCC3)c(=O)[nH]c2=O)cc(OC)c1 ?
SARS PLpro yeast: 0%; Pf growth 48h: inconclusive; Sm TGR block: 17%; AmpC inh no detg: 14%; Pf growth 96h: 0%; AmpC inh detg: 10%

Results for O=C(c1ccc(N2CCCC2)c([N+](=O)[O-])c1)N1CCN(S(=O)(=O)c2ccccc2)CC1 ?
SARS PLpro yeast: -4%; Pf growth 48h: 10µM*; Sm TGR block: -12%; AmpC inh no detg: 57%; Pf growth 96h: inconclusive; AmpC inh detg: 0%

What do the screens show for `CCOc1ccc(-n2c(COc3ccc(C)cc3)nnc2SCC(N)=O)cc1`?
SARS PLpro yeast: -4%; Pf growth 48h: -28%; Sm TGR block: 0%; AmpC inh no detg: 124%; Pf growth 96h: inconclusive; AmpC inh detg: inconclusive

How did O=C(Nc1cccc(-c2csc(-c3ccccc3)n2)c1)c1cccs1 do in these assays?
SARS PLpro yeast: -11%; Sm TGR block: -3%; AmpC inh no detg: -46%; Pf growth 96h: 0.33µM*; AmpC inh detg: 0%

What do the screens show for `Oc1ccccc1C=NCc1ccccc1`?
Pf growth 48h: -27%; Pf growth 96h: inconclusive

Results for CCOC(=O)c1ccccc1NC(=O)CSc1ccc(-c2sc(-c3ccccc3)nc2C)nn1 ?
Sm TGR block: -4%; AmpC inh detg: -3%

Results for COc1cccc(C(=O)N/N=C(/c2ccccc2)c2ccccn2)c1 ?
SARS PLpro yeast: -36%; Pf growth 48h: 9.3µM*; Sm TGR block: 1%; AmpC inh no detg: -12%; Pf growth 96h: inconclusive; AmpC inh detg: -2%

What do the screens show for `Cc1oc(C(=O)O)cc1COc1ccc2c(C)cc(=O)oc2c1`?
SARS PLpro yeast: 0%; Pf growth 48h: 3%; Sm TGR block: -14%; AmpC inh no detg: -25%; Pf growth 96h: 2.1µM*; AmpC inh detg: -17%

How did COc1ccc(/C=C/C(=O)NCCc2nc3ccccc3[nH]2)cc1 do in these assays?
SARS PLpro yeast: 1%; Pf growth 48h: inconclusive; Sm TGR block: 28%; AmpC inh no detg: -15%; Pf growth 96h: inconclusive; AmpC inh detg: 7%

What do the screens show for `Cc1ccc(Nc2cc(C)nc3c(C)cccc23)cc1`?
SARS PLpro yeast: -1%; Pf growth 48h: inconclusive; Sm TGR block: -18%; AmpC inh no detg: -26%; Pf growth 96h: inconclusive; AmpC inh detg: 4%

Results for CC(C)C(=O)Nc1nnc(S(=O)(=O)N(C)c2ccc(Cl)cc2)s1 ?
SARS PLpro yeast: -3%; Pf growth 48h: 14%; Sm TGR block: -1%; AmpC inh no detg: -11%; Pf growth 96h: 2.9µM*; AmpC inh detg: 0%

How did COc1nc(OC)nc(N2CCC(NC(=O)C(Cc3ccc(C(C)C)cc3)NC(C)=O)CC2)n1 (stereo unspecified) do in these assays?
SARS PLpro yeast: 6%; Pf growth 48h: 10µM*; Sm TGR block: -2%; AmpC inh no detg: 7%; Pf growth 96h: 11%; AmpC inh detg: -4%

Results for NC(=O)CSc1nc2c(c(=O)n1-c1ccccc1)C1(CCCCC1)Cc1ccccc1-2 ?
SARS PLpro yeast: -2%; Pf growth 48h: -14%; Sm TGR block: -1%; AmpC inh no detg: -28%; Pf growth 96h: 12µM*; AmpC inh detg: -9%

What do the screens show for `Cc1ccc2nc(C)cc(C(=O)N3CCCC(N4CCN(c5ccccc5C)CC4)C3)c2c1` (stereo unspecified)?
SARS PLpro yeast: -1%; Pf growth 48h: 12µM*; Sm TGR block: 1%; AmpC inh no detg: 198%; Pf growth 96h: 1%; AmpC inh detg: 1%

What do the screens show for `Cc1c(NC(=O)CCCCCN2C(=O)c3ccccc3C2=O)c(=O)n(-c2ccccc2)n1C`?
SARS PLpro yeast: -8%; Pf growth 48h: 3%; Sm TGR block: 0%; AmpC inh no detg: -9%; Pf growth 96h: 5%; AmpC inh detg: -12%

What do the screens show for `CCOc1ccc(NC(=O)c2ccc3c(c2)nnn3C2CCCC2)cc1`?
Sm TGR block: -4%; AmpC inh detg: 1%

Results for CC(=O)c1ccc(NC(=O)CCNC(=O)c2ccc(Cl)cc2)cc1 ?
SARS PLpro yeast: 1%; Pf growth 48h: -8%; Sm TGR block: -2%; AmpC inh no detg: -17%; Pf growth 96h: -1%; AmpC inh detg: -1%

How did CN1CCN(c2csc3ccc(F)cc3c2=O)CC1 do in these assays?
Sm TGR block: 1%; AmpC inh detg: -4%

How did COc1ccc(-c2c([C@H]3[C@@H]4C=CCC[C@@]4(C)C(=O)N3Cc3ccccc3)ccc3ccccc23)cc1OC do in these assays?
SARS PLpro yeast: -11%; Pf growth 48h: 5.2µM*; Sm TGR block: -24%; AmpC inh no detg: 42%; Pf growth 96h: 5.2µM*; AmpC inh detg: -3%

What do the screens show for `COc1ccccc1CNc1cc(C)ccn1`?
SARS PLpro yeast: -6%; Pf growth 48h: -2%; Sm TGR block: 3%; AmpC inh no detg: -27%; Pf growth 96h: 11%; AmpC inh detg: -1%

From PubChem BioAssay
